Marburg entry inh: inhibitors of Marburg virus binding or cell entry | Marburg virus pseudotyped entry inhibition, cell reporter | Potency, µM (series often up to 37.8 µM), most hits filed as inhibitors | 300,000 tested, 1.8% active | AID 540276; calls by dose curve; tested in HEK293 cells
FMDV inh: blocks foot and mouth disease virus | Potency, µM (series often up to 57.9 µM), hits mostly inhibitors | FMDV antiviral cell-based qHTS | 410,000 tested, 1.2% active; calls by dose curve; tested in HEK293T cells; further: read-out not given here; nearly all actives have a fitted effect of over 45% in size
LASV entry inh: Lassa virus entry inhibition; Lassa virus pseudotype entry inhibition, cell reporter; Potency, µM (top dose mostly 37.9 µM), actives largely listed as inhibitors; 300,000 tested, 1.2% active; calls by dose curve; tested in HEK293 cells; further: nearly all actives have a fitted effect of over 50% in size
HCV inhibitor: HCV inhibition | Huh7.5.1 HCVcc-Cre infection, luciferase reporter, 44 h | AID 651820 | Potency, µM (top dose mostly 41.8 µM), usual class: inhibitors | 340,000 tested, 3.4% active; active means well fitted inhibition curve with a large enough effect; inconclusive means small, poorly fitted or top-dose-only effect, or another doubt; inactive means no such curve, though single readings can be large or run the other way
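HCVcc-Cre virus at an moi near 0.5 was added right after compound to cells cultured 4 h from seeding (1,000 cells/well). Luciferase activity was determined 44 h later, 15 min after substrate addition at RT.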
HCMV inh: blocks human cytomegalovirus replication; HFF cells, HCMV-luciferase reporter, 72 h; hits give low values; 410,000 tested, 4.5% active; activity change, negative = inhibition, % at 57.5 µM; in the data active means activity change below about -60%; inconclusive means no clear call, values can overlap the other calls; inactive means above about -39%
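Inhibition of viral replication was scored as loss of reporter luminescence in HFFs infected with HCMV-luciferase (MOI 1 PFU/cell) for 72 h; compounds tested at 2 doses, normalized to buffer and Salinomycin controls.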
Large screens that a line does not name were inactive. Shown are actives, neighbours in structure and some others; about 7.9% of the full set was active somewhere.

Cc1nc(C)n(CC(=O)NCC2Cc3cc(-c4cccc(OC(F)(F)F)c4)ccc3O2)n1 (stereo not drawn)	none (no result: Marburg entry inh, LASV entry inh, HCV inhibitor, HCMV inh)
CCCN(C(=O)CCc1nc(-c2ccc(C)cc2)no1)c1ccc(OCC)cc1	Marburg entry inh inconclusive, LASV entry inh inconclusive (no result: HCV inhibitor)
CNS(=O)(=O)c1cn(CC(=O)N2CCN(c3ccc(Cl)cc3)CC2)cc1S(=O)(=O)NC	none (no result: Marburg entry inh, HCV inhibitor)
COc1cc(NC(=O)Cn2ncc3c([nH]c4ccc(C)cc43)c2=O)cc(OC)c1OC	none (no result: Marburg entry inh, HCV inhibitor)
Cc1ccc(-c2noc(-c3ccc(N4CCCCC4)c([N+](=O)[O-])c3)n2)cc1	Marburg entry inh inconclusive, FMDV inh inconclusive (no result: HCV inhibitor)
NNC(=O)c1ccc(N2CCc3ccccc32)c([N+](=O)[O-])c1	Marburg entry inh inconclusive, FMDV inh inconclusive
COc1cccc(CNCCc2c[nH]c3ccccc23)c1	Marburg entry inh 11µM, LASV entry inh inconclusive
CCCNC(=O)c1oc2ccc3c(c2c1C)C=CC(C)(C)O3	Marburg entry inh inconclusive, HCV inhibitor inconclusive, HCMV inh -61
Oc1ccccc1N1CCN(c2ncnc3scc(-c4ccc(F)cc4)c23)CC1	Marburg entry inh inconclusive, LASV entry inh inconclusive, HCV inhibitor 11µM, HCMV inh -81
Fc1ccc(CN2CCN(c3ncnc4scc(-c5ccccc5)c34)CC2)cc1	FMDV inh inconclusive, HCV inhibitor inconclusive, HCMV inh -74 (no result: Marburg entry inh, LASV entry inh)
Fc1ccc(-c2noc(-c3ccc4c(c3)CCO4)n2)cc1	Marburg entry inh inconclusive, LASV entry inh 10µM
COc1cc(-c2cc(C)c3c(OC)ccc(OC)c3n2)cc2c1OCCN(C(=O)Cn1nc(C)cc1C)C2	none (no result: Marburg entry inh, LASV entry inh, HCV inhibitor, HCMV inh)
CCN(Cc1ccccc1)S(=O)(=O)c1ccc(F)c(C(=O)Nc2ccc(C(C)C)cc2)c1	FMDV inh inconclusive (no result: Marburg entry inh, HCV inhibitor)
Cc1ccc(C(=O)N/N=C\c2cc3c(cc2Br)OCO3)s1	Marburg entry inh inconclusive, LASV entry inh 11µM
CC(C)(C)c1ccc(C(=O)CC(=O)c2cc(Cl)ccc2O)cc1	LASV entry inh inconclusive, HCV inhibitor 11µM, HCMV inh -83
Cc1ccc(NC(=O)N2CCC(CN3CCCCCC3)CC2)c(Cl)c1	HCMV inh inconclusive (no result: Marburg entry inh, HCV inhibitor)
COc1ccc(NC(=O)C2Cc3c(-c4ccc(Cl)cc4)ccnc3O2)cc1OC (stereo not drawn)	FMDV inh inconclusive, HCMV inh -78.4 (no result: Marburg entry inh, LASV entry inh, HCV inhibitor)
O=C(/C=C/c1cccc([N+](=O)[O-])c1)N1CCOCC1	Marburg entry inh inconclusive
O=C(O)CCSc1nnc(COc2cccc3ccccc23)n1-c1cccc(Cl)c1	Marburg entry inh inconclusive, HCMV inh -99.0
CC1CN=C(c2cc(Cl)c(N)c(Cl)c2)c2c3ccc(C(F)(F)F)cc3nn21 (stereo not drawn)	none (no result: Marburg entry inh, FMDV inh, LASV entry inh, HCV inhibitor)
COCCn1c(CNC(=O)c2cc(OC)c(OC)c(OC)c2)nc2cccnc21	LASV entry inh inconclusive (no result: Marburg entry inh, HCV inhibitor)
COc1ccc(S(=O)(=O)Nc2ccc(O)c(Sc3ncn[nH]3)c2)cc1	none (no result: FMDV inh)
O=C(N/N=C/c1ccccc1[N+](=O)[O-])c1ccc2c(c1)OCCO2	Marburg entry inh 2.51µM, FMDV inh inconclusive, LASV entry inh 1.41µM, HCV inhibitor inconclusive
S=C(NCc1ccccc1Cl)Nc1ccccc1Cl	none (no result: Marburg entry inh, LASV entry inh)
COc1cc(C#Cc2c(-c3cncn3C)n(C)c3ccc(-c4ccc(CN5CCOCC5)cc4)cc23)cc(OC)c1	HCV inhibitor 11µM (no result: Marburg entry inh, LASV entry inh)
CN1/C(=C\P(=O)(N(C)C)N(C)C)C(C)(C)c2ccccc21	Marburg entry inh inconclusive, FMDV inh inconclusive, LASV entry inh inconclusive, HCMV inh -93
COc1ccc(C(=O)N/N=C/C23CC[C@@H](O)CC2(O)CC[C@@H]2[C@@H]3CCC3(C)C(C4=CC(=O)OC4)CCC23O)cc1 (stereo partly drawn)	FMDV inh inconclusive, HCMV inh -82 (no result: Marburg entry inh, LASV entry inh)
CCCCn1cc(S(=O)(=O)c2ccc(CC)cc2)c(=O)c2cc(F)c(N3CCOCC3)cc21	none (no result: Marburg entry inh, HCV inhibitor)
Cc1cccc(CCNC(=O)Cn2ncc3c(=O)oc4ccccc4c32)c1	none (no result: HCV inhibitor)
Cc1cccc(-c2cccc(NC(=O)C3CCCN(C(=O)c4csc(C)n4)C3)c2)c1 (stereo not drawn)	HCV inhibitor 7.94µM, HCMV inh inconclusive (no result: Marburg entry inh, LASV entry inh)
COc1ccc(CC(=O)N(Cc2ccccc2)c2cccc(C)c2)cc1OC	FMDV inh inconclusive, HCMV inh inconclusive (no result: HCV inhibitor)
O=C(N/N=C\c1ccc([N+](=O)[O-])o1)c1cncc(Br)c1	Marburg entry inh inconclusive, FMDV inh inconclusive, LASV entry inh inconclusive, HCV inhibitor 22µM, HCMV inh -83
CCc1ccc(S(=O)(=O)c2c[nH]c3cc(OC)c(OC)cc3c2=O)cc1	none (no result: HCV inhibitor)
c1ccc(OCCOCCN2CCN(C(c3ccccc3)c3ccccc3)CC2)cc1	Marburg entry inh inconclusive, LASV entry inh inconclusive, HCV inhibitor inconclusive, HCMV inh inconclusive
O=C(Nc1csc([N+](=O)[O-])c1)Nc1c(Cl)cccc1Cl	HCMV inh -76.4 (no result: Marburg entry inh, LASV entry inh)
Cc1ccc(C2=NN(C(=O)c3cccs3)C(c3ccccc3O)C2)cc1 (stereo not drawn)	Marburg entry inh inconclusive, HCMV inh -61
Cc1cccc2c(=O)cc(CSc3ccccc3NC(=O)c3cccc(Cl)c3)[nH]c12	none (no result: Marburg entry inh, HCV inhibitor)
CSc1nc(SCC(=O)NC(c2ccccc2)c2ccccc2)c2c3c(sc2n1)CN(C)CC3	Marburg entry inh 9.2µM, LASV entry inh inconclusive, HCV inhibitor 1.8µM
COc1cc(-c2nnc(SCCOc3ccc(Cl)cc3)o2)cc(OC)c1OC	FMDV inh inconclusive (no result: HCV inhibitor)
CCOc1ccc(N(CC(=O)Nc2ccc(C)c(C)c2)S(=O)(=O)c2c(C)noc2C)cc1	FMDV inh inconclusive, HCV inhibitor inconclusive, HCMV inh -71 (no result: Marburg entry inh, LASV entry inh)
O=C(Nc1ccc(Oc2ccc3c(c2)C(=O)N(c2ccc(O)cc2)C3=O)cc1)c1cccs1	Marburg entry inh inconclusive, HCMV inh -78
O=C(N/N=C/c1cc(O)ccc1[N+](=O)[O-])c1ccc2c(c1)OCCO2	Marburg entry inh inconclusive, FMDV inh inconclusive, LASV entry inh 5.01µM
Cn1c(=O)n(Cc2ccccc2)c(=O)c2c1nc1n2CCN1c1ccccc1	HCMV inh inconclusive (no result: Marburg entry inh, HCV inhibitor)
COc1ccc(-n2cc(-c3ccccc3)[n+]3c2CCCCC3)cc1	Marburg entry inh inconclusive, FMDV inh inconclusive, LASV entry inh inconclusive, HCV inhibitor inconclusive, HCMV inh -89.7
CCCc1ccc(C2Sc3ccccc3NC3=C2C(=O)c2ccccc23)cc1 (stereo not drawn)	Marburg entry inh inconclusive, LASV entry inh inconclusive, HCMV inh -92.6 (no result: HCV inhibitor)
CNC(=S)N1N=C(c2ccc(Br)cc2)CC1c1ccc(N(C)C)cc1 (stereo not drawn)	Marburg entry inh inconclusive, HCMV inh inconclusive
CCOC(=O)c1cccc(NC(=O)CC2C(=O)N(c3ccc(C)cc3)C(=O)N2Cc2cccc(OC)c2)c1 (stereo not drawn)	none (no result: Marburg entry inh, HCV inhibitor)
COc1ccc(-c2noc(CCCC(=O)NC3CCCC3)n2)cc1	Marburg entry inh inconclusive, FMDV inh inconclusive, LASV entry inh inconclusive, HCV inhibitor 12.6µM, HCMV inh -80.4
COc1ccc(NC(=O)Cc2csc(COc3cccc(C)c3)n2)c(OC)c1	none (no result: HCV inhibitor)
Nc1c2c(nc3ccc(Br)cc13)N(c1ccccc1)CC2	HCV inhibitor 7.08µM (no result: FMDV inh)
Cc1ccccc1NC(=O)/C(C#N)=C/c1ccc(Cl)cc1Cl	none (no result: HCV inhibitor)

Source: PubChem BioAssay
